“And” between values parts separate entries of the source, which are not always exact repeats. Identical values can stand only once. Records with an inconclusive call do not appear. Unmarked numbers belong to inactive results. The source made the active and inactive calls. Calls follow the shape of the dose curve; as a rule, active = well fitted curve in the direction sought with a large enough effect; inconclusive = small, poorly fitted or top-dose-only effect, or another doubt; inactive = no such curve, though single readings can be large; an effect the other way counts as inactive or inconclusive.
Key:
[1] = Viability qHTS for spleen associated tyrosine kinase inhibitor (SYKi) drug resistant MV4-11 cells (AID 1963824); also: nearly all actives have a fitted effect of over 35% in size
Method in brief: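 SYK inhibitor-resistant MV4-11 AML cells, 500 per well, added to predispensed compounds and incubated 72 hr at 37 C, 5% CO2. Viability measured by CellTiter-Glo luminescence after 10 min at room temperature.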

[2] = Cellular viability qHTS for adrenocortical cancer (ACC) cell line SW-13 (AID 1963989); conditions: SW-13 ACC cells viability, CellTiter-Glo, 48 h; activity (max response): stronger effect = lower value; also: nearly all actives have a fitted effect of over 65% in size;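 as to activity (max response): cells grown in serum-free medium with ITS supplement; % is scaled to controls: 0 for no effect and ±100 for the full control effect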
Method in brief: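 Luminescent ATP read-out (CellTiter-Glo, 20 min at room temperature) measured metabolically competent SW-13 cells after 48 h compound treatment. Final concentrations spanned up to 46 uM; bortezomib served as positive control.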

[3] = Cellular viability qHTS for adrenocortical cancer (ACC) cell line NCI-H295R (AID 1963990); also: nearly all actives have a fitted effect of over 60% in size;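 as to activity change, negative = viability loss: 0% = DMSO only wells and -100% = full killing with cytotoxic reference compound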
Method in brief: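 IC50 and maximal efficacy derive from four-parameter logistic modelling of titration curves, with reads scaled between DMSO-only wells (0%) and doxorubicin hydrochloride (100% inhibition). Compounds spanned up to 46 uM over 48 h.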
Potency is read from the fitted curve at half-maximal effect.

Compound: CCOc1c(N2CCOCC2)cnn(C)c1=O
- Potency [1]: inactive
- activity (max response) [2]: 6.29%
- Potency [3]: inactive

Compound: C/C=C(/C(=C/C)c1ccc(O)cc1)c1ccc(O)cc1
- Potency [1]: 14.8 µM (active)
- Potency [2]: 14.1 µM (active)
- Potency [3]: 23.1 µM (active) and 6.31 µM (active)

Compound: COc1cc(N)c(Cl)cc1C(=O)NC1CCN(CCCOc2ccc(F)cc2)CC1OC (stereo not drawn)
- Potency [1]: 23.7 µM (active)
- activity (max response) [2]: -12.2%
- Potency [3]: inactive

Compound: Oc1c(Cl)cc(Cl)c(Cl)c1Cc1c(O)c(Cl)cc(Cl)c1Cl
- Potency [1]: 5.96 µM (active)
- Potency [2]: 1.84 µM (active)
- Potency [3]: 2.06 µM (active)

Compound: CCC(C(=O)OCCOCCN(CC)CC)c1ccccc1 (stereo not drawn)
- Potency [1]: inactive
- activity (max response) [2]: -6.83%
- Potency [3]: inactive

Compound: CNC(=O)CCc1cc(-c2ccc(-c3ccc(C(F)(F)F)cc3)cc2)n(-c2ccc(N3CCNCC3)cc2)n1
- Potency [1]: 2.09 µM (active)
- Potency [2]: 3.98 µM (active)
- Potency [3]: 7.08 µM (active)

Compound: CC1(C)O[C@@H]2C[C@H]3[C@@H]4CCC5=CC(=O)C=C[C@]5(C)[C@@]4(F)[C@@H](O)C[C@]3(C)[C@]2(C(=O)CO)O1
- Potency [1]: 10.6 µM (active)
- activity (max response) [2]: 4.2% and -2%
- Potency [3]: inactive

Compound: N#Cc1c(N)nc(N)nc1N[C@H](c1nc2c(F)ccc(Cl)c2c(=O)n1-c1cccnc1)C1CC1
- Potency [1]: 10.5 µM (active)
- activity (max response) [2]: -22.7%
- Potency [3]: 22.4 µM (active)

Compound: CC[C@H](NC(=O)[C@H](CS(=O)(=O)CC1CC1)N[C@@H](c1ccc(F)cc1)C(F)(F)F)C(=O)C(=O)NC1CC1
- Potency [1]: inactive
- activity (max response) [2]: -11.3%
- Potency [3]: inactive

Compound: C[n+]1cc2c3c(ccc2c2ccc4cc5c(cc4c21)OCO5)OCO3
- Potency [1]: 1.3 µM (active)
- Potency [2]: 2.24 µM (active)
- Potency [3]: 1.42 µM (active)

Compound: COC(=O)C(c1ccccc1Cl)N1CCc2sccc2C1 (stereo not drawn)
- Potency [1]: inactive
- activity (max response) [2]: 0.0767%
- Potency [3]: inactive

Compound: C/C(=C(\CCOP(=O)(O)O)SC(=O)c1ccccc1)N(C=O)Cc1cnc(C)nc1N
- viability, % of control [1]: 78.4% [at 4.97 µM]
- activity (max response) [2]: 11.3%
- activity change, negative = viability loss [3]: 7.45% [at 3.81 µM]

Compound: O=C1OC2(CCC(C(=O)Nc3ccn(-c4ccccc4F)n3)CC2)c2cnccc21 (stereo not drawn)
- Potency [1]: 4.17 µM (active)
- activity (max response) [2]: -3.21%
- Potency [3]: inactive

Compound: NCC[C@H](O)C(=O)N[C@@H]1C[C@H](N)[C@@H](O[C@H]2O[C@H](CN)[C@@H](O)[C@H](O)[C@@H]2O)[C@H](O)[C@@H]1O[C@H]1O[C@H](CO)[C@@H](O)[C@H](N)[C@@H]1O
- viability, % of control [1]: 95% [at 0.588 µM]
- activity (max response) [2]: 11.7%
- activity change, negative = viability loss [3]: 7.11% [at 0.587 µM]

Compound: COc1ncc(Nc2ncc([C@H](C)N3CCN(S(C)(=O)=O)CC3)cc2-c2nc(C)nc(N)n2)cc1F
- Potency [1]: 2.35 µM (active)
- activity (max response) [2]: -5.36%
- Potency [3]: 0.224 µM (active)

Compound: CC(CNC1CCCCC1)OC(=O)c1ccccc1 (stereo not drawn)
- Potency [1]: inactive
- activity (max response) [2]: -5.58%
- Potency [3]: inactive

Compound: Nc1cccc2c1CN([C@H]1CCC(=O)NC1=O)C2=O
- Potency [1]: inactive
- activity (max response) [2]: -17.5%
- Potency [3]: inactive

Compound: C1=CC2C3C=CC(C3)C2C1 (stereo not drawn)
- Potency [1]: inactive
- activity (max response) [2]: 5.69%
- Potency [3]: inactive

Compound: COc1nc(OCc2cccc(-c3ccccc3)c2C)ccc1CNCCNC(C)=O
- Potency [1]: 3.72 µM (active)
- Potency [2]: 7.94 µM (active)
- Potency [3]: 6.31 µM (active)

Compound: CN[C@@H](C)C(=O)N[C@H](C(=O)N1CCC[C@H]1C(=O)Nc1sc(-c2ncco2)nc1-c1ccccc1)C1CCCCC1
- Potency [1]: 0.59 µM (active)
- activity (max response) [2]: -5.71%
- Potency [3]: inactive

Compound: CN1CCN(c2ccc3nc(-c4cc(C(C)(C)C)c(OCCCC(=O)NCCCN=[N+]=[N-])c(C(C)(C)C)c4)[nH]c3c2)CC1
- Potency [1]: 5.25 µM (active)
- Potency [2]: 3.98 µM (active)
- Potency [3]: 3.16 µM (active)

Compound: Nc1c(I)cc(I)c(C(=O)N(CCC(=O)O)c2ccccc2)c1I
- Potency [1]: inactive
- activity (max response) [2]: -3.73%
- Potency [3]: inactive

Compound: CCc1c(C(=O)NNC(=O)[C@@H](O)c2cc(F)cc(F)c2)ccc(O)c1C
- Potency [1]: 9.2 µM (active)
- activity (max response) [2]: -4.91%
- Potency [3]: inactive

Compound: CC(=O)c1ccc(OCC(=O)N2CCCCC2)cc1
- Potency [1]: inactive
- activity (max response) [2]: 7.54%
- Potency [3]: inactive

Compound: C[n+]1c2cc(N)ccc2cc2ccc(N)cc21 (tested in a mixture with another compound)
- Potency [1]: 1.88 µM (active)
- Potency [2]: 2.31 µM (active)
- Potency [3]: 1.3 µM (active)

Compound: CC(C)n1ncnc1-c1cn2c(n1)-c1ccc(O[C@@H](C)C(N)=O)cc1OCC2
- Potency [1]: 4.68 µM (active)
- activity (max response) [2]: -4.9%
- Potency [3]: 0.631 µM (active)
